{"source": "PubChem BioAssay AID1508600", "about": "(Functional Genomics Laboratory (NCATS/FGL), 2020)", "note": "Hit rate of the full screen: of about 53,000 sequences, about 3,700 (7%) were called active. Only a selection was taken, and actives are over-represented in it overall. A number with no mark means an inactive call.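 Rule for the calls: active = gene knockdowns whose robust z-score for IL-1 alpha signal is at least 2 or at most -2, so actives lie on both sides; inactive = the rest.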", "data": [{"assay": "Components of the Cytosolic LPS Sensing Pathway: Gene Identification via Genome-wide siRNA Screen;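 note: robust z of the log signal after scaling to non-targeting control siRNA wells of the plate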", "conditions": "RAW264.7 macrophages, IL-1a HTRF, actives lie on both sides, screened at 100 nM (by protocol), cells primed 5 h with Pam3CSK4 first", "in_short": "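Three distinct siRNAs per gene were tested singly at 100 nM in RAW264.7 macrophages. Following Pam3CSK4 priming and 24 hour LipidA transfection, IL-1a secretion was read by HTRF.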", "values": [{"sequence": "GGAAAUGAACUCAUAGCCATT against Olfr121", "z-score": 0.0495}, {"sequence": "GGACUGAGAGGGAUGGUAATT against A530016L24Rik", "z-score": 0.293}, {"sequence": "GCAGUUAUCCGUAUUUAAATT against Ctnnbl1", "z-score": 1.18}, {"sequence": "GGUCUGCUCAAUGCUAUCATT against Olfr918", "z-score": -1.47}, {"sequence": "GGAUGUGGUGGUAUUAGACTT against Phykpl", "z-score": "2.5 (active)"}, {"sequence": "GGAAAAGCUUUUGUUCCCATT against Tfb1m", "z-score": "2.58 (active)"}, {"sequence": "GGCAAUGCUGUCCUACUAUTT against Map2k5", "z-score": -1.19}, {"sequence": "GGAUCAUUGUUCUCUCAAGTT against Psmg2", "z-score": 0.186}, {"sequence": "GGGAUGUCUGUUGAAAUAATT against Prcc", "z-score": -0.422}, {"sequence": "CCAUAGACUAUUAUCCUUATT against Uhrf1bp1l", "z-score": -0.282}, {"sequence": "GGCAAUGAGAAAGUUACUCTT against Olfr1102", "z-score": 1.65}, {"sequence": "GCCAUUCUAAGCUGCCAAATT against Mcat", "z-score": -0.000938}, {"sequence": "GGGAGUUGAGAAGACAUAATT against Lim2", "z-score": 0.223}, {"sequence": "GGAACCUCUUGGACAAAGATT against Cpne5", "z-score": "2.17 (active)"}, {"sequence": "CGGUCAUGUCUACAUGUGCTT against Cfp", "z-score": -0.0864}, {"sequence": "GCAUAUCUAUAACAGAGCCTT against Rnase2a", "z-score": -1.23}, {"sequence": "GGACUGUGGAUAACCUGCUTT against Hspb2", "z-score": "-2.55 (active)"}, {"sequence": "CCAAGUGGGAUUUGCCAACTT against Ifi47", "z-score": -1.68}, {"sequence": "GGCAAACUCGGGUAUACACTT against Mybpc1", "z-score": 0.394}, {"sequence": "GGUGUGUUAAUUUCUAGAUTT against Frs2", "z-score": 0.945}, {"sequence": "GGAUUUGAGGUUCAUAUAATT against Cdk20", "z-score": "-2.48 (active)"}, {"sequence": "GCCUGUGGUGAUUCUCUUGTT against Tmem53", "z-score": -0.093}, {"sequence": "GGCACGUGAUAAAGGGUUCTT against Pcdha7", "z-score": "2.56 (active)"}, {"sequence": "GGUGACAGAGAUUUUCGAATT against Tbc1d22a", "z-score": 0.931}, {"sequence": "GCAACAUCGUAUGUUAAUGTT against Slc9a4", "z-score": 0.0571}, {"sequence": "GGCAGCUAAGUACGUUCAUTT against Gba", "z-score": 0.177}, {"sequence": "GGAGAGUCUCCAGACUUUGTT against Med29", "z-score": -0.521}, {"sequence": "GGCGGUUAAUGACAAGAACTT against Sdk2", "z-score": -0.0303}, {"sequence": "GGUUCAGAAUUUAACCUUATT against Phc3", "z-score": "3 (active)"}, {"sequence": "GGAAAGUUUUGGCGACUACTT against Fbxw19", "z-score": 0.25}, {"sequence": "GCCAGGAUAUGGAUAUGCATT against 1520401A03Rik", "z-score": "-2.06 (active)"}, {"sequence": "GGUUGUAGGAAGAAGAGAATT against Olfr957", "z-score": -0.798}, {"sequence": "GGAAACGAAGAGGAAGAAUTT against Ddit3", "z-score": -0.571}, {"sequence": "GGAGCAUUCUCCAUCUAGCTT against Dennd2d", "z-score": -1.41}, {"sequence": "CGACAGUGAAUGCGCUAAGTT against Slc7a9", "z-score": -0.218}, {"sequence": "UCUUUGGCAACACUACCAUTT against Olfr1386", "z-score": 0.366}, {"sequence": "GGCAUGAUUAUUGUGUUUGTT against Abcb11", "z-score": 0.41}, {"sequence": "CCCUGUAGAAAUUCAAGCCTT against Lyrm4", "z-score": 0.38}, {"sequence": "AUUACAAGGUUUGUGGAUATT against Gsdmc3", "z-score": 0.188}, {"sequence": "GGUCGUGUACAAGUACAUATT against Mrps24", "z-score": "2.24 (active)"}, {"sequence": "CGGUGAUGGUUCAUUUGCATT against Zmiz2", "z-score": 1.36}, {"sequence": "GGGCAGAUCCUAAUAAGCATT against Irs3", "z-score": -1.21}, {"sequence": "GGCCAAGGACAUUAUAAAUTT against Scly", "z-score": -0.585}, {"sequence": "GCAAUUGAAAGUGAACAAUTT against Olfr1360", "z-score": -0.935}, {"sequence": "GCGAGAAUUGGACAAAUUATT against Acot12", "z-score": 0.784}, {"sequence": "GUCUCAAGUGGACUGUGAGTT against Klk1b4", "z-score": "-2.83 (active)"}, {"sequence": "GGUGCUUCACAGAAUGUGUTT against Olfr784", "z-score": -1.8}, {"sequence": "GGAUCUCUUUUUUCACAUGTT against Kcne2", "z-score": 0.605}, {"sequence": "CGGUGUACGAGUUAGAGAATT against Crybb3", "z-score": 1.75}, {"sequence": "CCUGAUCAUGUUGAAGGAATT against Ktn1", "z-score": 0.256}, {"sequence": "GGAAAUCCAGAAGCGUGUGTT against Gtpbp3", "z-score": -0.436}, {"sequence": "GGAGGACAAUGAGGACGAUTT against Chrac1", "z-score": "2.1 (active)"}, {"sequence": "CCUAACCAUCGACUUCUUCTT against Wfs1", "z-score": -0.189}, {"sequence": "GGAAAAGGAAGAACUGAUUTT against Sptlc1", "z-score": -0.477}, {"sequence": "CGCUGCUAAGAAUCAUCUATT against Ednrb", "z-score": 0.287}, {"sequence": "CCAAAUAUCCGGCCAUGACTT against Lgals6", "z-score": -0.877}, {"sequence": "CGUUAGCAUCAGGUCAAGUTT against Zfp251", "z-score": -0.323}, {"sequence": "GCCUGUAGCAGAGAACUUUTT against Tmem59l", "z-score": 1.1}, {"sequence": "GGAAGUAGAUUUGAAGUUGTT against Btbd35f1", "z-score": 0.256}, {"sequence": "GGCACACACAUCAAAAGGATT against A530021J07Rik", "z-score": "-2.63 (active)"}, {"sequence": "GGCACUGUUGUGGCUGAAATT against Coro1a", "z-score": 1.47}, {"sequence": "AAUCUUGAGAGAUUUCUCCTT against Scd2", "z-score": -0.047}, {"sequence": "CCAAAGAUACCAUAGGAUUTT against Zc3h12a", "z-score": 1.05}, {"sequence": "GGCUCCAAAUCAAACUCUATT against Eif4e3", "z-score": "2.19 (active)"}, {"sequence": "GGAAAAAGCGGAAAUUCAGTT against Pgbd5", "z-score": -0.276}, {"sequence": "GGUUUUGGCGGAUACUAAGTT against Plin3", "z-score": -0.24}, {"sequence": "GGACAUUGCUGCCUAUAUCTT against Dynll2", "z-score": 0.452}, {"sequence": "GGAUCAGUGCCUUUGGCUATT against Rhoc", "z-score": -1.75}, {"sequence": "GGGAAGAACUGUGAUUAUUTT against Hspd1", "z-score": 0.625}, {"sequence": "GGAAGAGGAAAUCACCACATT against Clec11a", "z-score": "-2.16 (active)"}, {"sequence": "GGGCUACCUCAGUUUAAACTT against Spic", "z-score": 0.763}, {"sequence": "GGAUUUGAUUCCGCCAACGTT against Pon2", "z-score": "-2.03 (active)"}, {"sequence": "GGCCUACGAGAGGCAAAAATT against Hnf1a", "z-score": "-2.05 (active)"}, {"sequence": "GGCAGUGGUUAAAGGUUCCTT against Lrp6", "z-score": "2.27 (active)"}, {"sequence": "UGAAGCUGUCCCGGACUAATT against Shf", "z-score": 0.731}, {"sequence": "GGAGGGUAUUAGUGCACUGTT against Ptpn1", "z-score": -0.111}, {"sequence": "GGUUAUCUUCUUGACAGAATT against Nmur2", "z-score": 1.42}, {"sequence": "GGUGGUAGCUUUGUACUUUTT against Nxnl2", "z-score": 0.829}, {"sequence": "GGAACGUGGAUCUUUUUAUTT against Wiz", "z-score": "2.42 (active)"}, {"sequence": "GCAGUUUCUAAUGAAGGUUTT against Ppp2r5a", "z-score": 0.416}, {"sequence": "GCUAAUCCAGGACUGUUUATT against Trim14", "z-score": -1.66}, {"sequence": "GGACCAUGUGACAAAGCCUTT against Fam131b", "z-score": "2.16 (active)"}, {"sequence": "GGGUUUGCACUAGUUUAUUTT against Rap1a", "z-score": 0.632}, {"sequence": "GGAUCCAUCCGUCUCUAAGTT against Rprd2", "z-score": 0.628}, {"sequence": "GGUUCUGAAGAUGGAGGUUTT against Ttbk2", "z-score": 1.22}, {"sequence": "GGAUUGUCAGCCAAGAAACTT against Uba7", "z-score": -0.085}, {"sequence": "GCUAUUAAGUUUACCCUAGTT against A730089K16Rik", "z-score": -1.31}, {"sequence": "GGAAAUACGGCAGAACCCUTT against Kcnk9", "z-score": "-2.54 (active)"}, {"sequence": "GGUAAUAGGAGAUACUGUGTT against Gzme", "z-score": 0.624}, {"sequence": "GGAUUUAGAUCACUUGGAGTT against Tmem68", "z-score": -0.811}, {"sequence": "GGAUAUCAACAGAUACAUCTT against Serpina12", "z-score": -0.493}, {"sequence": "GGAACACAGAGGUAAAAGGTT against Olfr446", "z-score": "-2.66 (active)"}, {"sequence": "GGCCUUUAAGAGUUUCCAUTT against A230052G05Rik", "z-score": "2.1 (active)"}, {"sequence": "GGAAUGAAGUCUGUCUUCGTT against Zdhhc7", "z-score": 0.648}, {"sequence": "CCUUGUUAGAGCAUUACAATT against Rprd1a", "z-score": 1.34}, {"sequence": "GGAUUUCUUUGUCAGUACUTT against Il22ra2", "z-score": 0.791}, {"sequence": "GGAGCUUAAAGUGAGCGGCTT against Lage3", "z-score": -0.859}, {"sequence": "GCAGCUUAAGUUGCCCAAGTT against Aatk", "z-score": -0.27}, {"sequence": "GGACCAUCACUUCCAGCUATT against Rab1b", "z-score": -0.726}, {"sequence": "GGACAGCAAGAUGAAGAUGTT against Il17ra", "z-score": -1.32}, {"sequence": "GCUAAUUCCCUGGCCUCAATT against Tro", "z-score": -0.627}, {"sequence": "GGUAUAGCUACCAUUUUUCTT against Ggct", "z-score": -1.05}, {"sequence": "CGGGACCUUGUUGAUAACUTT against Tmem130", "z-score": 0.811}, {"sequence": "GCACAGGUUCAAGUGGAACTT against Prnd", "z-score": -1.41}, {"sequence": "GCUGGAUCCAUCUAAUUGCTT against Klhl12", "z-score": 0.0684}, {"sequence": "GCAGGAACGUGAGGACCAUTT against Snip1", "z-score": 0.842}, {"sequence": "GGACAAAUCUUUGUUUAGCTT against Plscr3", "z-score": -0.0965}, {"sequence": "GGAUAACCUUGAGUAGGUGTT against Olfr906", "z-score": 0.484}]}]}
